Calls of active or inactive are those of the source. Rule for the calls: active = hit-call score of the fitted dose curve at least 0.9, where 1 is the maximum; inactive = score below 0.9.
Assay: CCTE_Shafer_MEA_acute_network_burst_percentage: CCTE's Neural Acute Assay for Percentage of Network Bursts, Shafer Lab (AID 2284022);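 note: curves fitted for loss so actives lower network burst percentage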
Description: CCTE_Shafer_MEA_acute assay is conducted using Axion Biosystems 48 well microelectrode array (MEA) plates and Maestro recording system. Each well of the MEA plate contains a grid of 16 microelectrodes embedded in the culture surface. Electrically active cells, such as neurons, can be cultured over the electrodes, and electrical activity in these cells can be recorded extracellularly. The spontaneous firing of neurons is captured from each electrode on a microsecond timescale providing both temporally and spatially precise data. […] The CCTE_Shafer_MEA_acute assay uses primary cultures of rat cortical neurons. As these cultures mature over time, neural networks develop functional activity and form cohesive networks in which electrical activity can be highly coordinated. Baseline 40-minute recordings are made on days post-plating 13 or 15, followed by a secondary 40-minute recording after chemical exposure.CCTE_Shafer_MEA_acute_network_burst_percentage is a component of the CCTE_Shafer_MEA_acute assay. It measures the percent of spikes (action potential firings) in network bursts (temporally-clustered groups of spikes across multiple electrodes) as the number of spikes occuring in network bursts divided by the total number of spikes during a recording in a microelectrode array (MEA) using Axion Biosystems Maestro 768 channel amplifier with the AxIS adaptive spike detector. The recordings before and after chemical treatment are used to calculate a percent change in the network burst percentage in each well.Data from the assay component CCTE_Shafer_MEA_acute_network_burst_percentage was analyzed into 1 assay endpoint. This assay endpoint, CCTE_Shafer_MEA_acute_network_burst_percentage, was analyzed in the negative analysis fitting direction relative to DMSO as the negative control and baseline of activity. Using a type of functional reporter, gain or loss-of-signal activity can be used to understand electrical activity.
Spontaneous activity in the cortical cultures was recorded using an Axion Biosystems Maestro 768 channel amplifier and Axion Integrated Studios (AxIS) v1.8 (or later) software. The amplifier recorded from all channels simultaneously (gain = 1200 x; sampling rate = 12.5 kHz/channel): raw signals were filtered with a Butterworth band-pass filter (300-5000 Hz), which filters out slower local field potentials leaving only fast potentials, i.e., "spikes", arising from extracellular currents associated with action potentials (Pine 2006; Wheeler and Nam 2011). On-line spike detection of filtered signals was conducted with the AxIS adaptive spike detector, using a threshold of 8x the root mean squared (rms) noise on each channel. Any electrodes with rms noise levels greater than 5 uV were grounded (e.g., no data were recorded). Once grounded, an electrode was grounded for the duration of the experiment. All recordings were conducted at 37 C. Wells were deemed usable if on the day of the exposure >/= 10 electrodes were active (defined as >/= 5 spikes/min). On DIV 13 or 15, a minimum of three wells from one cortical culture preparation were treated with each compound (0.03-40 uM). Prior to recording baseline activity, each mwMEA plate was placed in the Maestro at 37 C and allowed to sit for 20 min while firing rates stabilized. Baseline activity (40 min) was recorded before the addition of each compound. An additional 40 min of spontaneous activity was recorded in the presence of each compound. Changes in network parameters relative to baseline were assessed following compound treatment.

Row | SMILES | outcome | AC50
1 | CCCC(=NOCC)C1=C(O)CC(CC(C)SCC)CC1=O (stereo unspecified) | inactive | 
2 | N#Cc1c[nH]cc1-c1cccc2c1OC(F)(F)O2 | inactive | 
3 | CCCN(CC)CC1COC2(CCC(C(C)(C)C)CC2)O1 (stereo unspecified) | inactive | 
4 | Nc1c(Cl)c(F)nc(OCC(=O)O)c1Cl | inactive | 
5 | Cn1c(-c2ccccc2)cc(-c2ccccc2)[n+]1C |  | 28 µM (active)
6 | CC(C)N1C(=O)c2ccccc2NS1(=O)=O | inactive | 
7 | CNC(=O)Oc1cccc2ccccc12 | inactive | 
8 | CC1(C)C(C=C(Cl)Cl)C1C(=O)OC(C#N)c1cccc(Oc2ccccc2)c1 (stereo unspecified) |  | 1.94 µM (active)
9 | Cc1ccc(N=CN(C)C=Nc2ccc(C)cc2C)c(C)c1 |  | 20 µM (active)
10 | CCOC(=O)C(C)OC(=O)c1cc(Oc2ccc(C(F)(F)F)cc2Cl)ccc1[N+](=O)[O-] (stereo unspecified) | inactive | 
11 | CN/C(=N\[N+](=O)[O-])NCc1cnc(Cl)s1 | inactive | 
12 | O=C(Nc1ccccc1-c1ccc(Cl)cc1)c1cccnc1Cl | inactive | 
13 | COP(=S)(OC)SCn1nnc2ccccc2c1=O | inactive | 
14 | CO/N=C(/C1=NOCCO1)c1ccccc1Oc1ncnc(Oc2ccccc2Cl)c1F | inactive | 
15 | OC(c1ccc(Cl)cc1)(c1ccc(Cl)cc1)C(Cl)(Cl)Cl |  | 20 µM (active)
16 | COCC(=O)N(c1c(C)cccc1C)C(C)C(=O)OC (stereo unspecified) | inactive | 

Row | SMILES | outcome | AC50
17 | Clc1nc(Cl)nc(Nc2ccccc2Cl)n1 | inactive | 
18 | CC(C)=CC1C(C(=O)OCc2coc(Cc3ccccc3)c2)C1(C)C (stereo unspecified) | inactive | 
19 | CC(C)C1(C)N=C(c2ncccc2C(=O)O)NC1=O (stereo unspecified) | inactive | 
20 | C=C(C)CN(CC)c1c([N+](=O)[O-])cc(C(F)(F)F)cc1[N+](=O)[O-] | inactive | 
21 | COC(=O)N(C(=O)N1CO[C@@]2(C(=O)OC)Cc3cc(Cl)ccc3C2=N1)c1ccc(OC(F)(F)F)cc1 | inactive | 
22 | CC1(C)CCC(=Cc2ccc(Cl)cc2)C1(O)Cn1cncn1 (stereo unspecified) | inactive | 
23 | Cc1c(COC(=O)[C@@H]2[C@H](/C=C(\Cl)C(F)(F)F)C2(C)C)cccc1-c1ccccc1 |  | 0.225 µM (active)
24 | CC(C)N1C(=O)N(c2ccccc2)CSC1=NC(C)(C)C |  | 26.5 µM (active)
25 | CCOP(=O)(OCC)Oc1nc(Cl)c(Cl)cc1Cl | inactive | 
26 | CCOc1cc(C(C)(C)C)ccc1C1COC(c2c(F)cccc2F)=N1 (stereo unspecified) |  | 20 µM (active)
27 | CCOc1nc(F)cc2nc(S(=O)(=O)Nc3c(Cl)cccc3Cl)nn12 | inactive | 
28 | CC1(C)C(C(=O)OC(C#N)c2cccc(Oc3ccccc3)c2)C1(C)C (stereo unspecified) |  | 1.54 µM (active)
29 | N#CN=C1SCCN1Cc1ccc(Cl)nc1 |  | 4.76 µM (active)
30 | Cc1nc(N(C)C)nc(OC(=O)N(C)C)c1C | inactive | 
31 | CCCCC(O)(Cn1cncn1)c1ccc(Cl)cc1Cl (stereo unspecified) |  | 2.23 µM (active)

Source: PubChem BioAssay (EPA / NIEHS)
